Screening data from PubChem.
Shown are actives, neighbours in structure and some others; about 3.7% of the full set was active somewhere.
BoNT F protease = BoNT/F light chain protease inhibitors, primary screen, biochemical, flow cytometry, MLPCN library; Botulinum neurotoxin type F light chain protease (Clostridium botulinum); Multiplex microsphere protease cleavage assay; inhibition, % at 10 µM; 360,000 compounds, 0.22% hits; AID 588497, 2011; in the data active = inhibition above about 35%, passing the limit was not always enough; inconclusive = no clear call, values can overlap the other calls; also: plate controls were buffer without enzyme for full effect and enzyme alone for no effect
MazF activator = activators of E. coli MazEF toxin-antitoxin RNase, primary screen, biochemical, fluorescence, uHTS. Endoribonuclease toxin MazF (Escherichia coli (strain K12)), P0AE70. FAM/BHQ RNA-DNA oligo cleavage fluorescence, 5 h. activation, % at 20 µM. 350,000 compounds, 0.32% hits. AID 504720, 2011; in the data active = activation above about 50%
BoNT-A LC inh2 = BoNT/A light chain protease inhibitors, primary screen, biochemical, flow cytometry, MLPCN library; multiplex microsphere protease substrate cleavage; inhibition, % at 10 µM; 360,000 compounds, 0.17% hits; also: plate controls were buffer without enzyme for full effect and enzyme alone for no effect
Anthrax LF prot = Bacillus anthracis LF protease inhibitors, primary screen, biochemical, multiplex microsphere, MLPCN library | multiplex microsphere protease cleavage assay | 360,000 compounds, 0.12% hits | AID 588501, 2011 | Lethal factor (Bacillus anthracis), P15917 | inhibition, % at 10 µM; also: plate controls were buffer without enzyme for full effect and enzyme alone for no effect
Target sequence (P15917 whole entry, looked up): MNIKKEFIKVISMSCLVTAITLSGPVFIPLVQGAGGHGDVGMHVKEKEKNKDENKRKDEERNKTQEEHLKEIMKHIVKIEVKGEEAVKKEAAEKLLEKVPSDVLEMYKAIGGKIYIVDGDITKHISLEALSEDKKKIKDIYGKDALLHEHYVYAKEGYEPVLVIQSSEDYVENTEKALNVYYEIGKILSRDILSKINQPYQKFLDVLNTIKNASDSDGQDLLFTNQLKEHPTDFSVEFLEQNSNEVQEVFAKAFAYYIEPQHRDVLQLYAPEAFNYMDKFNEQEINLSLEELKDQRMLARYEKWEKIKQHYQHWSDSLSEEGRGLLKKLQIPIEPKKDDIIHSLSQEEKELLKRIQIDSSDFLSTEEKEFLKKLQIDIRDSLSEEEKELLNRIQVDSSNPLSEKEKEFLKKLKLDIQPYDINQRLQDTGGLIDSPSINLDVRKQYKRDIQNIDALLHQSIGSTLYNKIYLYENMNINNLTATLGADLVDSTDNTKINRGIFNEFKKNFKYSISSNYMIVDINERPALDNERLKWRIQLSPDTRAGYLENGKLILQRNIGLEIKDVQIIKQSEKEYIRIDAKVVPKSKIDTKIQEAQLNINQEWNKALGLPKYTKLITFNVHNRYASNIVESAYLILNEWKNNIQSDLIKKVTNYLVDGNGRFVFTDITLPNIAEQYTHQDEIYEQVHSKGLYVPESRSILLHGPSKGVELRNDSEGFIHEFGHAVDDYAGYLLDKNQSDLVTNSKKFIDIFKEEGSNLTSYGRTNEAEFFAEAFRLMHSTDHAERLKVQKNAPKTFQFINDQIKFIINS
Bead autofluor = compound fluorescence in toxin protease inhibitor counterscreen; compound autofluorescence counterscreen, microsphere flow cytometry; active compounds read high; fluorescence intensity (concentration not given with the values); 360,000 compounds, 3.1% hits; AID 624483; in the data active = fluorescence intensity above about 16000; inconclusive = no clear call, values can overlap the other calls
Active calls of the source: *. Rule as the data show it, unless noted: active = inhibition above about 30%; inconclusive = no clear call, values can overlap the other calls; inactive = below that.

O=C1C(Cl)=C(NCCCN2CCOCC2)C(=O)N1CCc1ccccc1 was read as BoNT F protease -2.3, MazF activator -5.1, BoNT-A LC inh2 -0.3, Anthrax LF prot -9.3 and Bead autofluor 22919*.
Screening Cc1nc([N+](=O)[O-])c(Sc2nc3ccccc3[nH]2)n1Cc1ccccc1 returned BoNT F protease 0.8, MazF activator 5.3, BoNT-A LC inh2 0.6, Anthrax LF prot -3.4 and Bead autofluor 8495.
Screening CC1CCN(C(=O)COC(=O)c2cccs2)CC1 returned BoNT F protease -1.4, MazF activator 3.2, BoNT-A LC inh2 -0.6, Anthrax LF prot 0.1 and Bead autofluor 3866.
COc1ccc2c(c1)[nH]c1c(N3CCN(Cc4ccc5c(c4)OCO5)CC3)ncnc12 was read as BoNT F protease -3.1, MazF activator -4.0, BoNT-A LC inh2 -0.9, Anthrax LF prot -1.7 and Bead autofluor 23865*.
Screening CC1(C)CC(=O)N(c2ccc(Cl)cc2Cl)C(=O)C1 returned BoNT F protease inconclusive, MazF activator 0.4, BoNT-A LC inh2 0.5, Anthrax LF prot -3.8 and Bead autofluor 3980.
Screening O=C1NC(=O)C(c2ccccc2)(c2ccccc2)N1S(=O)(=O)c1ccccc1 returned BoNT F protease 1.6, MazF activator 9.0, BoNT-A LC inh2 -0.1, Anthrax LF prot -1.4 and Bead autofluor 3466.
Cc1cccc(N2CCN(C(=S)c3ccc4c(c3)OCO4)CC2)c1 was read as BoNT F protease 1.9, MazF activator -5.2, BoNT-A LC inh2 -0.4, Anthrax LF prot -4.6 and Bead autofluor 3638.
CC1CCN(C2CCN(C(=O)c3ccccc3F)CC2)CC1 was read as MazF activator 5.1.
For CCN(C(=O)c1ccnc(C(C)(C)C)c1)c1ccccc1 the results were BoNT F protease 6.0, MazF activator 4.9, BoNT-A LC inh2 5.5, Anthrax LF prot -3.2 and Bead autofluor 21211*.
Screening O=S(=O)(Nc1ccc(F)cc1)c1cccc2nsnc12 returned BoNT F protease -6.1, MazF activator -12.0, BoNT-A LC inh2 -0.3, Anthrax LF prot -5.3 and Bead autofluor 3797.
Screening O=C(Nc1ccc(-c2nc3cc(NC(=O)c4cccs4)ccc3o2)cc1)c1cccs1 returned BoNT F protease -4.4, MazF activator 29.6, BoNT-A LC inh2 -5.9, Anthrax LF prot -1.1 and Bead autofluor 22139*.
For COC(=O)c1cc(Br)ccc1-c1ccc(/C=N/n2nnnc2N)o1 the results were BoNT F protease 1.2, MazF activator 53.7*, BoNT-A LC inh2 -0.6, Anthrax LF prot -5.3 and Bead autofluor 6609.
`CSc1ncccc1C(=O)Nc1cccc(S(=O)(=O)N2CCCC2)c1` gave MazF activator -1.6.
Screening COc1ccc(-c2nnn(CC(=O)N(CC(=O)NC3CCCC3)Cc3cccs3)n2)cc1OC returned BoNT F protease -4.8, MazF activator -7.9, BoNT-A LC inh2 -2.3, Anthrax LF prot -2.0 and Bead autofluor 24334*.
CCC(C(=O)NCCC1=CCCCC1)n1nc(C)c2c(C)n(-c3ccccc3)nc2c1=O (stereo not given) was read as BoNT F protease -5.2, MazF activator 5.9, BoNT-A LC inh2 0.9, Anthrax LF prot 3.1 and Bead autofluor 5864.
`CC1CC2(C)Oc3ccccc3C3OCC1(CO)C(C)C32` (stereo not given) gave BoNT F protease 2.1, MazF activator -0.5, BoNT-A LC inh2 4.4, Anthrax LF prot -9.5 and Bead autofluor 19211*.
For Cn1c(/C=C(\C#N)C(N)=S)ccc1-c1ccc(Br)cc1 the results were BoNT F protease 5.3, MazF activator -0.6, BoNT-A LC inh2 32.6*, Anthrax LF prot 32.1* and Bead autofluor 4648.
For CC(C)n1cnc2cc(NCc3ccccn3)ccc21 the results were BoNT F protease -6.9, MazF activator -9.8, BoNT-A LC inh2 -2.4, Anthrax LF prot -3.7 and Bead autofluor 20604*.
`COc1ccc(S(=O)(=O)NCc2ccco2)cc1-c1nnc2c3ccccc3c(C)nn12` gave BoNT F protease 6.5, MazF activator 9.2, BoNT-A LC inh2 7.4, Anthrax LF prot -4.9 and Bead autofluor 20211*.
Screening CCn1c(NC)cc(=O)n(C)c1=O returned BoNT F protease -13.1, MazF activator 4.5, BoNT-A LC inh2 -0.6, Anthrax LF prot -1.0 and Bead autofluor 4655.
`CCc1nnc2n1N=C(c1ccc([N+](=O)[O-])cc1)CS2` gave BoNT F protease inconclusive, MazF activator 4.1, BoNT-A LC inh2 1.0, Anthrax LF prot 7.3 and Bead autofluor 4095.
Cc1ccc(CSc2nc3c(c(=O)[nH]2)CCC3)cc1 was read as BoNT F protease -3.8, MazF activator 1.2, BoNT-A LC inh2 inconclusive, Anthrax LF prot -2.5 and Bead autofluor 20993*.
For O=C(CN1CCC(NC(=O)c2ccc(F)cc2)CC1)NCc1ccccc1F the results were BoNT F protease -3.9, MazF activator 2.7, BoNT-A LC inh2 -1.7, Anthrax LF prot -1.1 and Bead autofluor 17206*.
CCOc1cc2c(C#N)c(N3CCCC3)nc(N)c2c(N)n1 was read as BoNT F protease 0.8, MazF activator 7.5, BoNT-A LC inh2 1.1, Anthrax LF prot 5.6 and Bead autofluor 4145.
Screening O=C(NCc1ccccc1)C1CCC(CNS(=O)(=O)c2cccs2)CC1 (stereo not given) returned BoNT F protease -6.5, MazF activator 1.9, BoNT-A LC inh2 1.4, Anthrax LF prot 2.9 and Bead autofluor 4433.
For c1ccc(Cn2c(NCc3ccco3)nc3ccccc32)cc1 the results were BoNT F protease 5.2, MazF activator 6.8, BoNT-A LC inh2 inconclusive, Anthrax LF prot 3.0 and Bead autofluor 22272*.
`CCCSc1ccc([C@@H]2[C@H]3C(=O)N(CC)C(=O)[C@H]3[C@]3(C(=O)OC)CCCCN23)cc1` gave BoNT F protease 21.6, MazF activator -75.9, BoNT-A LC inh2 -6.8, Anthrax LF prot 1.3 and Bead autofluor 22612*.
`CCOC(=O)Cn1nc(C)n(-c2ccccc2)c1=O` gave BoNT F protease 1.5, MazF activator 5.0, BoNT-A LC inh2 -0.3, Anthrax LF prot 0.9 and Bead autofluor 22724*.
CC1=C(C(=O)N2CCOCC2)CC(CC(=O)NCc2ccco2)C(=O)N1Cc1ccccc1 (stereo not given) was read as BoNT F protease -7.2, MazF activator 0.3, BoNT-A LC inh2 0.3, Anthrax LF prot 4.5 and Bead autofluor 3782.
